High-throughput results deposited in PubChem by National Center for Advancing Translational Sciences (NCATS).
Hits are enriched below; roughly 8.8% of the tested compounds scored in any of these assays.
HTT ATP protect = Huntington cell model cytoprotection by ATP luminescence. 230,000 compounds, 0.14% hits. Potency, µM (titrated, usually from 56.4 µM), actives largely listed as activators. PC12 HTT-Q103 induced, cytoprotection, ATP luminescence, 40 h; further: nearly all actives have a fitted effect of over 45% in size
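ATP quantification (ATPlite) reports survival of PC12 cells in which tebufenozide, 100 nM final, switches on Htt exon 1 with 103 glutamines linked to GFP; compounds are titrated.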
ALDH1A1 inh = inhibitors of human aldehyde dehydrogenase 1A1. 220,000 compounds, 7.3% hits. Purified ALDH1A1, NADH fluorescence, propionaldehyde substrate. P00352. Potency, µM (highest dose often 75.3 µM), usual class: inhibitors; active means well fitted inhibition curve with a large enough effect, not every such curve was filed as active; inconclusive means small, poorly fitted or top-dose-only effect, or another doubt; inactive means no such curve, though single readings can be large or run the other way
HttQ103 aggreg = inhibitors of mutant huntingtin aggregate formation in PC12 cells | 220,000 compounds, 1.1% hits | Potency, µM (highest dose often 46.1 µM), usual class: inhibitors | PC12 HttQ103-GFP aggregates, Acumen cytometry, 40 h; further: nearly all actives have a fitted effect of over 60% in size
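Huntingtin Q103 exon 1–GFP aggregates in induced PC12 cells (100 nM tebufenozide) were quantified by cytometry from lysates, with compounds dosed in titration.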
LMNA splice mod = modulators of lamin A splicing; 200,000 compounds, 0.01% hits; AID 1487; Potency, µM (top dose mostly 46.1 µM), hits mostly inhibitors; HeLa LMNA splicing GFP/RFP minigene ratio, 48 h; active means well fitted inhibition curve with a large enough effect in the signal ratio, with a control signal flat, not every such curve was filed as active; inconclusive means small, poorly fitted or top-dose-only effect, or effect the other way, or a change in a side signal; the % refers to the signal ratio
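S3 HeLa cells stably expressing lamin A-EGFP splicing minigene plus DsRed2, 600 cells/well, 48 h compound exposure at 37C. Laser-scanning cytometry; analysed as GFP (500-530 nm)/RFP (575-640 nm) total intensity ratio; 0.5% DMSO vehicle.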
HPGD block = inhibitors of human 15-hydroxyprostaglandin dehydrogenase (HPGD) | purified HPGD, NADH fluorescence kinetic, PGE2 substrate | 150,000 compounds, 4.3% hits | P15428 | Potency, µM, actives largely listed as inhibitors; active means well fitted inhibition curve with a large enough effect, not every such curve was filed as active; inconclusive means small, poorly fitted or top-dose-only effect, or another doubt; inactive means no such curve, though single readings can be large or run the other way
Target sequence (P15428 whole entry, looked up): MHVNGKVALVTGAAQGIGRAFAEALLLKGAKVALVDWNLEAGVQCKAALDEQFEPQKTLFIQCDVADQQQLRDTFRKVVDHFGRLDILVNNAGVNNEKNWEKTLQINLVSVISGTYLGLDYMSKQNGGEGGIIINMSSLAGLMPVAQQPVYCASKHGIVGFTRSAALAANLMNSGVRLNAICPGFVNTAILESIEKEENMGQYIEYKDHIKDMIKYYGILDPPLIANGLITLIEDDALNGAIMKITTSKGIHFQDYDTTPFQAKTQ
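NADH formation kinetics: reaction with 30 uM PGE2 and 1 mM NAD+ (final), 20 nM enzyme, Tris-HCl pH 8 with Tween 20, after 15 min compound preincubation at room temperature. Fluorescence change, last versus first of five reads.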
Hits are given with their value; 0 = inactive; ? = inconclusive; - = not tested or not shown; [ ] = remark or other dose. Unless noted, the call rests on the fitted dose curve; in most records, active means well fitted curve in the direction sought with a large enough effect; inconclusive means small, poorly fitted or top-dose-only effect, or another doubt; inactive means no such curve, though single readings can be large; an effect the other way counts as inactive or inconclusive.

SMILES	HTT ATP protect	ALDH1A1 inh	HttQ103 aggreg	LMNA splice mod	HPGD block
Cc1nc2cccnc2n1C1CCN(C(=O)Nc2ccc(Cl)cc2)CC1	-	-	-	0	-
CCOc1ccccc1NC(=O)CSc1nccn1-c1cccc(C)c1	-	-	-	0	-
O=C(CSc1nnc(-c2cccs2)n1-c1ccccc1)c1ccc2c(c1)OCCO2	0[10 µM]	0	?	0	-
Cc1nc(-c2ccc(C(F)(F)F)cc2)sc1C(=O)NN	0[10 µM]	1.12µM	0[9.22 µM]	-	-
O=C(CN1CCN(C(=O)c2ccco2)CC1)Nc1ccccc1-c1ccccc1	0	6.3µM	0	0	0
CC1CC(C)CN(C(=O)c2cc3c(s2)CCC3)C1 (configuration not stated)	0	?	0[9.22 µM]	0	13µM
O=C(NCc1cccnc1)C1COc2ccccc2O1 (configuration not stated)	0	0	0	0	0
CC1(C)CC(=O)C(C(C2=C(O)CC(C)(C)CC2=O)c2ccco2)C(=O)C1 (configuration not stated)	0	?	0	0	10µM
COc1ccc(Cl)cc1C(=O)Nc1ccc(S(=O)(=O)N2CCCC2)cc1	0	?	0	0	0
CCOc1cc(C2NC(=S)NC(C)=C2C(=O)Nc2ccccc2)ccc1O (configuration not stated)	0[10 µM]	-	0[9.22 µM]	-	-
NC(=O)CSc1nccn1Cc1ccccc1	?	10µM	0	-	-
O=C(NCCCCc1ccccc1)C12CN(Cc3ccccc3)CC1C(c1ccc([N+](=O)[O-])cc1)=NO2 (configuration not stated)	0[10 µM]	11µM	0	0	0
CO[C@H]1COC(=O)[C@@H](C)COC(=O)[C@@H](COCc2ccccc2)NC(=O)C/C=C\[C@H]1C	0[10 µM]	0[13.5 µM]	-	-	-
CCC(c1nnc(SCC(=O)NCCc2ccc(Cl)cc2Cl)o1)N(C)C (configuration not stated)	0[10 µM]	15.8µM	0	0	14.1µM
CCN1CCN(c2ccc(NC(=O)c3ccc(F)cc3)cc2Cl)CC1	0	0	0	0	-
C/C(=N/NC(=O)CN1CCN(S(=O)(=O)c2ccc(Br)cc2)CC1)c1ccco1	0[10 µM]	0	0	0	0
CSc1nnc2c3ccccc3n(CCc3ccccc3)c2n1	0[10 µM]	8.91µM	?	?	0
Cn1c(=O)c([N+](=O)[O-])c(NCC(O)c2ccccc2)c2ccccc21 (configuration not stated)	-	?	0	0	25.1µM
COc1cccc(CSc2nc3ccccc3cc2C=O)c1	0	?	0	?	12.6µM
COc1cc(-c2nnc(SCc3cc(=O)oc4cc(O)c(O)cc34)o2)cc(OC)c1OC	0	?	?	?	7.9µM
N#CCCN(Cc1cccnc1)C(=O)c1sc2cc(F)ccc2c1Cl	0[10 µM]	0	0	?	7.08µM
COc1ccc(/C=N/NS(=O)(=O)c2ccccc2)cc1OS(=O)(=O)c1ccccc1	0	?	0	0	0
Nc1cnn(Cc2ccc(F)cc2)c1	0[10 µM]	0	0[9.22 µM]	?	-
CC(=O)N1CCCc2cc(S(=O)(=O)NCCC3=CCCCC3)ccc21	0[10 µM]	1.78µM	0	?	0
CC(=O)NC(Cc1c[nH]c2ccccc12)C(=O)OCC(=O)Nc1ccc2c(c1)OCO2 (configuration not stated)	0[4.97 µM]	5µM	0	0	0
SMILES	HTT ATP protect	ALDH1A1 inh	HttQ103 aggreg	LMNA splice mod	HPGD block
COCCn1c(SCC(=O)N2CCC(C)CC2)nc2ccccc2c1=O	0	11µM	0[9.22 µM]	0	0
COc1ccccc1/C=C\C=N\n1c(C2CCCCC2)n[nH]c1=S	0[10 µM]	?	?	0[0.0737 µM]	14µM
O=C1C2C3CCCC3=C3CCCC3C2C(=O)N1c1ccccc1 (configuration not stated)	0	25.1µM	0	0	0
Cc1cccc(C)c1NC(=O)CN1C(=O)c2cccc3cccc1c23	-	-	-	0	-
CCCCOC(=O)Nc1cccc(C(C)=O)c1	0	0	0	?	28.2µM
COc1ccc(NCC(=O)N/N=C(\C)c2cc3ccccc3o2)cc1	0	25µM	0	-	-
CCOc1ccc(N(C(=O)CNC(=O)c2cccs2)C(C(=O)NCC2CCCO2)c2ccc(OC)c(OC)c2)cc1 (configuration not stated)	-	0	-	-	-
Cc1nnc2n1N=CC=C(c1ccccc1)S2	16µM	0	-	?	0
c1ccc2c(c1)ccc1ncccc12	0	0	0	-	0
O=c1c(-c2cccs2)nc2cnc(Oc3ccccc3)nc2n1C1CC1	0	?	-	-	?
Cc1ccnc2nc(C(=O)OCC(=O)NC(=O)NCc3ccco3)nn12	0	0	0	0	-
CC(=O)OCCCNc1cc(Sc2ccc(Cl)cc2)c2nonc2c1[N+](=O)[O-]	0[10 µM]	?	0	0	12.6µM
COc1ccc(-c2nc(SCC(=O)N3CCC(C)CC3)n[nH]2)cc1	-	-	-	0	-
O=C(c1cccc(F)c1)N1CCN(C(=O)c2nn3cccnc3c2Cl)CC1	0[10 µM]	20µM	0	0	0
O=C(CCn1c(=O)[nH]c2ccsc2c1=O)Nc1ccc(F)c(F)c1	0	0	0	0	?
Cc1cccc(N2CCN(C(=S)c3ccccc3)CC2)c1	0	?	0	0	-
Cn1c(SCCCC(=O)c2ccc(Br)cc2)nnc1-c1ccncc1	0	0	0	?	18µM
CCCN1Cc2cccc(C(=O)NC(CC(=O)OCC)c3ccc(C)cc3)c2C1=O (configuration not stated)	0	12.6µM	0	-	-
COc1ccc(/C(C)=N/NC(=O)c2ccc(CSc3nncn3C)cc2)cc1	0	0	0	-	-
CNc1nn(-c2cccc(Cl)c2)nc1N	0[1.9 µM]	2µM	0	?	0
Cc1ccc(S(=O)(=O)Cc2sc3ccccc3[n+]2C)cc1	0	?	0	0	22µM
O=C(Nc1sc2c(c1C(=O)O)CCCCC2)c1ccccc1	0[10 µM]	?	0[9.22 µM]	-	-
COc1ccc(CCC(=O)NC2CC(=O)N(c3ccc(C)c(C)c3)C2)cc1 (configuration not stated)	-	-	-	0	-
COC1=CC(=O)C(O)=C/C1=C\C=C\c1ccccc1	-	13µM	-	?	11µM
CCC1SC2=NC(C)=C(C(=O)OC)C(c3ccc(C)cc3)N2C1=O (configuration not stated)	0	14µM	0	0	0
SMILES	HTT ATP protect	ALDH1A1 inh	HttQ103 aggreg	LMNA splice mod	HPGD block
C[C@H]1Cc2c(-c3ccccc3)nc3c(c2CO1)CN(C(=O)Nc1cccc(C#N)c1)CC3	0[10 µM]	0[13.5 µM]	-	0[9.22 µM]	0
CCOc1ccc2nc(NC(=O)CSC3=NCCS3)sc2c1	0	25µM	?	?	0
Cc1ccc2c(CSc3nnc(N)s3)cc(=O)oc2c1	0	22.4µM	0	0	20µM
Cc1cc(NC(=O)c2ccc3c(c2)C(=O)N(C2CCCCC2)C3=O)no1	0	0	0	0	0
CCOc1ccc(NC(=O)CC)cc1	0	0	0	0	-
O=C(COC(=O)C1CCN(S(=O)(=O)c2cccs2)CC1)c1cc2ccccc2o1	0[1.9 µM]	15.8µM	0	0	?
